# Measured values taken from PubChem BioAssay (Tox21).
# Values without a mark were called inactive. Inconclusive results are not listed. Entries that show only a call come without a potency. Calls of active or inactive are those of the source. Unless noted, calls follow the shape of the full dose curve.
# Assays:
# [1] = molecular target: Gonadotropin-releasing hormone receptor (Homo sapiens) (UniProt P30968); test: Human gonadotropin-releasing hormone receptor (GnRHR) small molecule agonists, calcium flux assay in GnRHR-HEK293 cells (AID 1920063); also: nearly all actives have a fitted effect of over 35% in size
# Procedure, shortened: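 We seeded human GnRHR-expressing HEK293 cells for 18 hours, loaded them with calcium dye for an hour at 37 C, added test compounds, and recorded fluorescence intensity kinetically for three minutes.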
# [2] = molecular target: KiSS-1 receptor (Homo sapiens) (UniProt Q969F8); test: Human kisspeptin (KISS1R) small molecule agonists, calcium flux assay in KISS1R-HEK293 cells (AID 1920064; active = well fitted activation curve with a large enough effect in the repeat runs)
# Procedure, shortened: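 Kinetic calcium assay, 1 s sampling over 3 min at Ex/Em 480/540, in HEK293 cells engineered with human KISS1R; compounds delivered in DMSO after 1 h dye loading.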
# [3] = G protein-coupled receptor (GPCR) small molecule agonists, calcium flux assay: HEK293 wild type cell line counter screen (AID 1920065); also: potency is read from the fitted curve at half-maximal effect
# Procedure, shortened: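 Calcium-sensitive dye, loaded 1 h at 37 C into cells cultured 18 h, reports compound-evoked calcium release as fluorescence (Ex/Em 480/540), measured over 3 min. Agonist mode; 15-point titrations, triplicate.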
# [4] = p53 small molecule agonists, cell-based qHTS assay with human liver microsomes (AID 1963577);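 also: p53 response element beta-lactamase reporter cells with liver microsomes plus NADPH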
# Procedure, shortened: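 Metabolically competent format: test substances, human liver microsomes and NADPH (both 0.5 mg/mL final) incubated with p53RE-bla cells 16 h at 37 C. Beta-lactamase reporter signal then quantified by fluorescence.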
# [5] = p53 small molecule agonists, cell-based qHTS assay with rat liver microsomes (AID 1963578)
# Procedure, shortened: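 Each plate received p53RE-bla cells, then compound, then rat liver microsomes and NADPH (both 0.5 mg/mL final). Plates were held 16 h at 37 C, and beta-lactamase activity was detected with LiveBLAzer over 2 h.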
# [6] = molecular target: 5-hydroxytryptamine receptor 2A (Homo sapiens) (UniProt P28223); test: 5-hydroxytryptamine receptor 2A (HTR2A) small molecule antagonists, cell-based qHTS assay (AID 1963586); also: nearly all actives have a fitted effect of over 45% in size; also: potency is read from the fitted curve at half-maximal effect
# Procedure, shortened: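 Antagonist-mode intracellular calcium assay: DOI (4 nM) added after 5 min compound pre-incubation at room temperature to dye-loaded HTR2A-CHO cells. Fluorescence followed for 3 min, sampled every second.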
# [7] = molecular target: 5-hydroxytryptamine receptor 2A (Homo sapiens) (UniProt P28223); test: 5-hydroxytryptamine receptor 2A (HTR2A) small molecule agonists, cell-based qHTS assay (AID 1963587); also: nearly all actives have a fitted effect of over 30% in size; also: potency is read from the fitted curve at half-maximal effect
# Procedure, shortened: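 HTR2A-CHO cells, plated 18 h at 37 C/5% CO2, dye-loaded 1 h at 37 C; compounds in DMSO added by pin tool (agonist mode). Intracellular calcium flux read as kinetic fluorescence on FDSS over 2 min at 1 s intervals.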
# [8] = molecular target: Muscarinic acetylcholine receptor M1 (Homo sapiens) (UniProt P11229); test: Cholinergic receptor muscarinic 1 (CHRM1) small molecule antagonists, cell-based qHTS assay (AID 1963588); also: nearly all actives have a fitted effect of over 40% in size
# Procedure, shortened: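 CHRM1-CHO calcium-flux assay, antagonist mode. Cells were seeded 18 h, dye-loaded 1 h at 37 C and given compound for 5 min at RT, then acetylcholine was added at 50nM. FDSS fluorescence was read 3 min; 15 concentrations, three runs.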
# [9] = molecular target: Muscarinic acetylcholine receptor M1 (Homo sapiens) (UniProt P11229); test: Cholinergic receptor muscarinic 1 (CHRM1) small molecule agonists, cell-based qHTS assay (AID 1963589); also: nearly all actives have a fitted effect of over 35% in size; also: potency is read from the fitted curve at half-maximal effect
# Procedure, shortened: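 Measures agonist-induced intracellular calcium rise. Stable human CHRM1 CHO line, 1 h dye load at 37 C, compounds from DMSO, kinetic fluorescence read.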
# [10] = molecular target: D(2) dopamine receptor (Homo sapiens) (UniProt P14416); test: Dopamine D2 receptor (DRD2) small molecule agonists, cell-based qHTS assay (AID 1963594); also: nearly all actives have a fitted effect of over 35% in size
# Procedure, shortened: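 HEK293 cells stably expressing DRD2 were cultured 24 h at 37 C, then given Ro20-1724 (0.1 mM final) and compounds for 10 min at room temperature. NKH477 (200nM) was then added for 30 min. cAMP was read by HTRF.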
# [11] = molecular target: D(2) dopamine receptor (Homo sapiens) (UniProt P14416); test: Dopamine D2 receptor (DRD2) small molecule antagonists, cell-based qHTS assay (AID 1963595; active = well fitted inhibition curve with a large enough effect in the signal ratio in the repeat runs, with a control signal flat; the % refers to the signal ratio; also: potency is read from the fitted curve at half-maximal effect)
# Procedure, shortened: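 HEK293 cells stably expressing DRD2 were preincubated with 0.1 mM Ro20-1724, then with compound for 10 min at room temperature. Cells were stimulated with 200 nM NKH477 plus 12 nM quinpirole for 30 min, and cAMP was read by HTRF.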
# [12] = Nuclear factor erythroid 2-related factor 2/antioxidant responsive element (Nrf2/ARE) small molecule agonists: luciferase reporter gene qHTS assay in human keratinocytes (AID 1919969); also: nearly all actives have a fitted effect of over 35% in size
# [13] = p53 small molecule agonists, cell-based qHTS assay: qHTS cell viability counter screen (AID 1963581); also: nearly all actives have a fitted effect of over 45% in size
# Procedure, shortened: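 Following 5 h attachment, HCT-116 p53RE-bla cells took up compound for 16 h at 37 C; the reporter was read with B/G FRET substrate (2 h RT), and viability then via CellTiter-Glo ATP luminescence.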
# [14] = p53 small molecule agonists, cell-based qHTS assay (AID 1963582; active = well fitted activation curve with a large enough effect in the signal ratio in the repeat runs, not every such curve was filed as active; the % refers to the signal ratio)
# Procedure, shortened: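 In this cell-based concentration-response screen, a p53 response element drives beta-lactamase; cells received DMSO-borne compounds after 5 h culture and were incubated a further 16 h before FRET substrate development.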
# [15] = cAMP Responsive Elements (CRE) small molecule agonists, cell-based qHTS assay (AID 1963590)
# Procedure, shortened: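 A CRE-responsive beta-lactamase reporter in HEK 293T cells was used. Treatment ran 3 h at 37 C; detection used LiveBLAzer B/G FRET substrate for 2 h at room temperature.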
# [16] = p53 small molecule agonists, cell-based qHTS assay with human liver microsomes: qHTS cell viability counter screen (AID 1963579); also: nearly all actives have a fitted effect of over 45% in size
# Procedure, shortened: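 Tox21 library compounds, delivered from DMSO stocks, were tested on p53RE-bla cells together with 0.5 mg/mL human liver microsomes and 0.5 mg/mL NADPH (final) over 16 h at 37 C; CellTiter-Glo luminescence served as the cytotoxicity measure.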
# [17] = p53 small molecule agonists, cell-based qHTS assay with rat liver microsomes: qHTS cell viability counter screen (AID 1963580); also: nearly all actives have a fitted effect of over 45% in size
# Procedure, shortened: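 In HCT-116 cells carrying a p53 response element-bla reporter, compounds were metabolically activated in situ by rat liver microsomes with NADPH over 16 h. Cell ATP content then served as the cytotoxicity measure.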
# [18] = molecular target: Beta-2 adrenergic receptor (Homo sapiens) (UniProt P07550); test: Adrenergic beta2 receptor (ADRB2) small molecule antagonists, cell-based qHTS assay (AID 1963592); also: nearly all actives have a fitted effect of over 50% in size; also: potency is read from the fitted curve at half-maximal effect; as to activity change, negative = inhibition: series mostly up to about 92 µM
# Procedure, shortened: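 Cells (CHO, stable ADRB2 overexpression) incubated 18-20hr at 37C; compounds added from DMSO; agonist mix (1nM isoproterenol, 100uM IBMX, 25uM Ro-20-1724) added; 0.5hr RT; d2-cAMP and anti-cAMP-cryptate added; 1hr RT; 665/615 nm read.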
# [19] = cAMP Responsive Elements (CRE) small molecule antagonists, cell-based qHTS assay (AID 1963591; active = well fitted inhibition curve with a large enough effect in the signal ratio in the repeat runs, not every such curve was filed as active; the % refers to the signal ratio)
# Procedure, shortened: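 HEK293T cells carrying a CRE-driven beta-lactamase reporter receive compound and NKH477 (0.25 uM final) for 3 h. Fluorescence from LiveBLAzer B/G FRET substrate is read after 2 h at room temperature.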
# [20] = molecular target: Beta-2 adrenergic receptor (Homo sapiens) (UniProt P07550); test: Adrenergic beta2 receptor (ADRB2) small molecule agonists, cell-based qHTS assay (AID 1963593);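 also: CHO cells stably overexpressing human ADRB2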
# Procedure, shortened: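 CHO cells stably over-expressing ADRB2 were plated overnight at 37C, then dosed with compounds plus a stimulation mix containing 100uM IBMX and 25uM Ro-20-1724 for 0.5hr at room temperature. cAMP was measured by HTRF competition, 1hr.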
# 5-hydroxytryptamine receptor 2A (Homo sapiens), sequence (P28223 whole entry, looked up): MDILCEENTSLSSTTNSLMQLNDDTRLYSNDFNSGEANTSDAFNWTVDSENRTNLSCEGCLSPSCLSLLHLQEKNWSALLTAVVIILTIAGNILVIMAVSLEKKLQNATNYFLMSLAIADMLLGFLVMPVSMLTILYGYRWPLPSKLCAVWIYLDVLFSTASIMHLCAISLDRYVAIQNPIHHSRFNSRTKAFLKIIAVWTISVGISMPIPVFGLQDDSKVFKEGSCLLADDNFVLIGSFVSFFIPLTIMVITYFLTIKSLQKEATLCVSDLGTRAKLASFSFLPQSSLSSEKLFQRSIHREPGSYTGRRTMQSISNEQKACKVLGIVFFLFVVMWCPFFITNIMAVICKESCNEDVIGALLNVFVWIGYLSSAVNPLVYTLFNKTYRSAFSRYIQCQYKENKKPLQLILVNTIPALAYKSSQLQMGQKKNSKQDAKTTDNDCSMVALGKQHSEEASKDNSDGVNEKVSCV
# Gonadotropin-releasing hormone receptor (Homo sapiens), sequence (P30968 whole entry, looked up): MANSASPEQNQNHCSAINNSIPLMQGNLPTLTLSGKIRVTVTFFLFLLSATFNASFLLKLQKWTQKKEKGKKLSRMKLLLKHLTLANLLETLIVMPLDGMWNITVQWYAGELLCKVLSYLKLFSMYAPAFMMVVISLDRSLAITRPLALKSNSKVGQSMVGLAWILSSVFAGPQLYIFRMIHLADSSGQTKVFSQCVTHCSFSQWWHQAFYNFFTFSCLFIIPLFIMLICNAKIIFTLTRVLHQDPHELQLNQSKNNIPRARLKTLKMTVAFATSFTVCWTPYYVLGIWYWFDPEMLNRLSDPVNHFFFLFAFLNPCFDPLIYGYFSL
# Muscarinic acetylcholine receptor M1 (Homo sapiens), sequence (P11229 whole entry, looked up): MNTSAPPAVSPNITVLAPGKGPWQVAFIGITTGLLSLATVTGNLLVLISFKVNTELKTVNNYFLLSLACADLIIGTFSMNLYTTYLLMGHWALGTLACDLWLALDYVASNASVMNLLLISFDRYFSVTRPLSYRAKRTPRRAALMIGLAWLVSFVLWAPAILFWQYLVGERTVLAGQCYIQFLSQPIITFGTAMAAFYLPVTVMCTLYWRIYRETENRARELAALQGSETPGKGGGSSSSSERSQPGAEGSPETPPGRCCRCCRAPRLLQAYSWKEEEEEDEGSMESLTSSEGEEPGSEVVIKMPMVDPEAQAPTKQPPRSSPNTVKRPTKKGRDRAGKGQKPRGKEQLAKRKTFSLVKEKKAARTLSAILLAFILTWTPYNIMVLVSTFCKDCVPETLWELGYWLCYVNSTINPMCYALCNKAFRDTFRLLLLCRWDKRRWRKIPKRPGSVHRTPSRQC
# D(2) dopamine receptor (Homo sapiens), sequence (P14416 whole entry, looked up): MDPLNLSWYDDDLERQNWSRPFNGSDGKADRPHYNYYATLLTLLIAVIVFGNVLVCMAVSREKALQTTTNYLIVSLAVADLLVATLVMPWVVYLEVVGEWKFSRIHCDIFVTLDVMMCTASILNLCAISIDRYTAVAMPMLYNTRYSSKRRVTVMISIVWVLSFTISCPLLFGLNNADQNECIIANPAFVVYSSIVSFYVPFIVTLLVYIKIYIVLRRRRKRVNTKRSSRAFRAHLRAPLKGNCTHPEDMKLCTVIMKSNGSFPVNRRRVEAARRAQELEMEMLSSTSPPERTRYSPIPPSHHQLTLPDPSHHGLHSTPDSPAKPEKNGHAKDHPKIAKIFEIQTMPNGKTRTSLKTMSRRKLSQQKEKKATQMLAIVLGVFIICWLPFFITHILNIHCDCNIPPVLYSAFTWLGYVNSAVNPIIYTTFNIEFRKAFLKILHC
# Beta-2 adrenergic receptor (Homo sapiens), sequence (P07550 whole entry, looked up): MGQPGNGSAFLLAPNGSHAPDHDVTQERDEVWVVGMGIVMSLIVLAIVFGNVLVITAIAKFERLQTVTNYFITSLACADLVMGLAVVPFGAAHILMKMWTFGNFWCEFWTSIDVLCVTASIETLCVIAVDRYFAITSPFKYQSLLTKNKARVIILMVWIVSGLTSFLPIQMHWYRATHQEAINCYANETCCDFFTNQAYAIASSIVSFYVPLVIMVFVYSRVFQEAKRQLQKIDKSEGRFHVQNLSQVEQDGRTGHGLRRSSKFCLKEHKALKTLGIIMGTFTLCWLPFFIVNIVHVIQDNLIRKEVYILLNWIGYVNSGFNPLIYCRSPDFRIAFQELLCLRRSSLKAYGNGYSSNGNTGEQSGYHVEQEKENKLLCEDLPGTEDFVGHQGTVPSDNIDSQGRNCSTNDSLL
# KiSS-1 receptor (Homo sapiens), sequence (Q969F8 whole entry, looked up): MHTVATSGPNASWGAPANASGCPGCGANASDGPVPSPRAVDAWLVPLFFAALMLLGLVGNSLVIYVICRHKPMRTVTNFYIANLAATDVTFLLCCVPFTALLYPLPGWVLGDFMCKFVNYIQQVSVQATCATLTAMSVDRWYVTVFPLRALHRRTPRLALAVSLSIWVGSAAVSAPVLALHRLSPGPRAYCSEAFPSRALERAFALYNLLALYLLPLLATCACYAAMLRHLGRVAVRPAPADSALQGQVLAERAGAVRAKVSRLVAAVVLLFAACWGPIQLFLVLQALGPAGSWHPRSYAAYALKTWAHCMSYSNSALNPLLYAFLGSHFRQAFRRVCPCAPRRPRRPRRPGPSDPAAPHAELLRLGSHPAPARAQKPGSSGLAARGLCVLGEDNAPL
smiles,measurement,setting,value
c1cc[c]([Hg][c]2ccccc2)cc1,Potency,[1],inactive
same,Potency,[2],inactive
same,Potency,[3],inactive
same,Potency,[4],inactive
same,Potency,[5],inactive
same,Potency,[6],inactive
same,Potency,[7],inactive
same,Potency,[8],inactive
same,Potency,[9],inactive
same,Potency,[10],inactive
same,Potency,[11],4.33 µM (active)
Nc1ccc(Cc2ccc(N)c(Cl)c2)cc1Cl,Potency,[12],inactive
same,Potency,[2],inactive
same,Potency,[3],inactive
same,Potency,[4],inactive
same,Potency,[5],inactive
same,Potency,[13],inactive
same,Potency,[14],inactive
same,Potency,[8],inactive
same,Potency,[9],inactive
same,Potency,[15],inactive
same,Potency,[10],inactive
same,Potency,[11],inactive
Nc1ccccc1C(=O)Oc1ccc2ccccc2c1,Potency,[1],inactive
same,Potency,[2],inactive
same,Potency,[3],inactive
same,Potency,[4],inactive
same,Potency,[5],inactive
same,Potency,[16],inactive
same,Potency,[17],inactive
same,Potency,[14],inactive
same,Potency,[6],inactive
same,Potency,[7],inactive
same,Potency,[8],inactive
same,Potency,[9],inactive
same,Potency,[18],inactive
same,Potency,[10],inactive
same,Potency,[11],inactive
Nc1c(Br)cc(Br)c2c1C(=O)c1ccccc1C2=O,"activity, positive = activation",[12],4.98% [at 19 µM]
same,activation,[2],7.67% [at 15.8 µM]
same,activation,[3],0.165% [at 11.8 µM]
same,"activity change, negative = cytotoxicity",[16],2.22% [at 13.5 µM]
same,"activity change, negative = cytotoxicity",[17],-8.42% [at 13.5 µM]
same,"activity change, negative = cytotoxicity",[13],13.4% [at 13.5 µM]
same,"activity, negative = inhibition",[6],6.3% [at 12.7 µM]
same,activation,[7],-1.81% [at 15.9 µM]
same,"activity, negative = inhibition",[8],-4.93% [at 12.6 µM]
same,activation,[9],-0.118% [at 15.8 µM]
same,activation,[15],-1.39% [at 19 µM]
same,"activity change, negative = inhibition",[18],17.4% [at 19 µM]
same,activation,[10],-0.116% [at 19 µM]
same,"activity change, negative = inhibition",[11],9% [at 18.9 µM]
Nc1nc(N)c(N)c(N)n1,Potency,[12],inactive
same,Potency,[3],39.1 µM (active)
same,Potency,[4],inactive
same,Potency,[5],inactive
same,Potency,[16],inactive
same,Potency,[17],inactive
same,Potency,[13],inactive
same,Potency,[14],inactive
same,Potency,[6],inactive
same,Potency,[7],43.9 µM (active)
same,Potency,[8],inactive
same,Potency,[9],55.2 µM (active)
same,Potency,[15],inactive
same,Potency,[19],inactive
same,Potency,[18],inactive
CCC1CCC(=O)O1 (stereo not given),Potency,[12],inactive
same,Potency,[2],inactive
same,Potency,[3],inactive
same,Potency,[16],inactive
same,Potency,[17],inactive
same,Potency,[6],inactive
same,Potency,[7],inactive
same,Potency,[8],inactive
same,Potency,[9],inactive
same,Potency,[15],inactive
same,Potency,[19],inactive
same,Potency,[18],inactive
same,Potency,[20],inactive
same,Potency,[10],inactive
same,Potency,[11],inactive
CCCCCCCCCCCCCCC(Br)C(=O)O (stereo not given),Potency,[1],inactive
same,Potency,[2],inactive
same,Potency,[3],inactive
same,Potency,[4],inactive
same,Potency,[5],inactive
same,Potency,[16],inactive
same,Potency,[17],inactive
same,Potency,[13],inactive
same,Potency,[6],inactive
same,Potency,[7],inactive
same,Potency,[8],inactive
same,Potency,[9],inactive
same,Potency,[15],inactive
same,Potency,[18],inactive
same,Potency,[20],inactive
same,Potency,[10],inactive
same,Potency,[11],inactive
COc1ccccc1N1CCNCC1,Potency,[12],inactive
same,Potency,[2],inactive
same,Potency,[3],inactive
same,Potency,[4],inactive
same,Potency,[5],inactive
same,Potency,[17],inactive
same,Potency,[13],inactive
same,Potency,[14],inactive
same,Potency,[6],0.729 µM (active)
same,Potency,[7],1.69 µM (active)
same,Potency,[8],inactive
same,Potency,[9],inactive
same,Potency,[15],inactive
same,Potency,[19],inactive
same,Potency,[18],13.3 µM (active)
same,Potency,[11],inactive
